Vaccinia Venus – vaccinia inhibition (Venus reporter); Vaccinia virus Venus reporter expression, fluorescence; Potency, µM (titrated, usually from 36.5 µM), for inactives: top-dose activity change, negative = inhibition, hits mostly inhibitors; actives 0.46% (n = 330,000); AID 720580; calls by dose curve; tested in A549 cells; further: on the % scale 0 is the no-effect control and ±100 the full control effect; nearly all actives have a fitted effect of over 30% in size
HCV inhibitor – blocks hepatitis C virus; Huh7.5.1 HCVcc-Cre infection, luciferase reporter, 44 h; Potency, µM (series often up to 41.8 µM), for the others: top-dose activity change, negative = inhibition, actives largely listed as inhibitors; actives 3.4% (n = 340,000); further: on the % scale 0 is the no-effect control and ±100 the full control effect
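Infectious HCVcc-Cre (~0.5 moi) was added to cells just after compound, with cells seeded 4 h earlier at 1,000 per well. Luciferase activity after 44 h culture reported infection; substrate was incubated 15 min at room temperature before reading.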
Vaccinia mCherry – inhibitors of vaccinia virus infection (mCherry reporter signal). Vaccinia virus mCherry reporter infection, fluorescence. Potency, µM (series often up to 36.5 µM), without a hit: at the highest dose activity change, negative = inhibition, usual class: inhibitors. actives 0.63% (n = 310,000). AID 720579; calls by dose curve; tested in A549 cells; further: on the % scale 0 is the no-effect control and ±100 the full control effect; nearly all actives have a fitted effect of over 35% in size
Pf growth 96h – P. falciparum growth inhibition at 96 hours; actives 6.9% (n = 320,000); Potency, µM (highest dose often 28.7 µM), for the others: at the highest dose activity change, negative = inhibition, usual class: inhibitors; P. falciparum luciferase reporter growth, 96 h; further: on the % scale 0 is the no-effect control and ±100 the full control effect
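Luminescence readout: decreased luciferase signal marks inhibited growth of reporter-expressing P. falciparum in infected red cells (2% hematocrit, 0.05% parasitemia final), exposed to compound two generations (96 h, 37 C, 5% CO2).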
NS1 inh – influenza NS1 inhibition. Potency, µM (series often up to 46.1 µM), for inactives: at the highest dose activity, positive = more growth. actives 0.4% (n = 270,000); calls by dose curve; further: actives are rising curves; nearly all actives have a fitted effect of over 50% in size
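Read-out: OD600 growth recovery of NS1-expressing budding yeast. Cells grown overnight at 30C in -URA glucose medium, washed, resuspended and diluted 1:100 in 2% galactose assay medium, pH 6.0. Same strain lacking NS1 served as positive control.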
Pf growth 48h – inhibits P. falciparum growth in the first generation, 48 h. P. falciparum luciferase growth in erythrocytes, 48 h. Potency, µM (highest dose often 28.7 µM), for the others: at the highest dose activity change, negative = inhibition, most hits filed as inhibitors. actives 5.9% (n = 310,000); further: on the % scale 0 is the no-effect control and ±100 the full control effect
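A one-generation exposure of luciferase-tagged malaria parasites in RPMI 1640/Albumax erythrocyte culture, 37 C and 5% CO2. Inhibition is inferred from decreased luminescence after adding detection reagent.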
* hit, by the source's call; i = inactive; u = inconclusive; x = no result shown; [ ] = another dose, or the depositor's remark. Rows were chosen to be rich in hits. Some 11% of all compounds tested hit in one or more screens of this group. Unless noted, the call rests on the fitted dose curve; in most records, active means well fitted inhibition curve with a large enough effect; inconclusive means small, poorly fitted or top-dose-only effect, or another doubt; inactive means no such curve, though single readings can be large or run the other way. Potency means the concentration at half of the fitted maximal effect.

SMILES | Vaccinia Venus | HCV inhibitor | Vaccinia mCherry | Pf growth 96h | NS1 inh | Pf growth 48h
COc1ccc(S(=O)(=O)c2c(O)c3ccc(C(=O)Nc4ccccc4)cc3[nH]c2=O)cc1 | 3.5%[7.34 µM] | 5.8% | -6.4%[7.34 µM] | u | 12.4% | 25.1%
COc1ccc(-c2noc(CCC(=O)NCCc3cccc(C)c3)n2)cc1 | x | 8.91µM* | x | -22.0% | x | 14.9%
C#CCOCCOCCOCCNc1nc(N2CCN(C(=O)[C@H]([C@@H](C)CC)n3cc([C@@H](N)CO)nn3)CC2)nc(N2CCN(C(=O)[C@H](Cc3cc4ccccc4[nH]3)n3cc([C@@H](N)Cc4ccc(O)cc4)nn3)CC2)n1 | x | x | x | 2.94µM* | -62.6% | -99.9%
CCc1ccccc1N(C(=O)c1snc(C(N)=O)c1N)C(C(=O)NCC1CCCO1)c1ccc(C)o1 (stereo not drawn) | -15.3% | u | -21.3% | 9.28µM* | -10.3% | u
CCOc1ccc(S(=O)(=O)N2CCOCC2)cc1NC(=O)CN1C(=O)NC2(CCCCC2)C1=O | x | 14.1% | x | -0.4% | x | -8.8%
COc1nc(/C(N)=N/O)nc(N2CCCCC2)n1 | -10.9% | 2.2% | -21.4% | -7.9% | 1.2% | -8.6%
O=C(COc1ccc(S(=O)(=O)NC2CCCCC2)cc1Cl)NCc1ccc2c(c1)OCO2 | x | u | x | x | 10.4% | -8.2%
CC(C)c1ccc(/C=C/C(=O)NC(=S)NN2CCOCC2)cc1 | x | 3.8% | x | 11.7µM* | u | 9.7%
COC(=O)c1ccccc1NC(=O)c1ccc(NC(=O)C2CCCO2)cc1 (stereo not drawn) | -8.8% | u | -1.3% | 4.8% | -21.2% | -5.8%
CC(=O)c1ccc(NC(=O)CNCc2cccs2)cc1 | x | 3.8% | x | 38.6% | -0.2% | x
Cc1ccc(S(=O)(=O)N2CCN(C(=O)c3ccc(S(=O)(=O)N4CCCC4)cc3)CC2)cc1 | x | 3.2% | x | 7.38µM* | 7.3% | u
CN(C(=O)COC(=O)/C=C/c1cccc([N+](=O)[O-])c1)C1CCS(=O)(=O)C1 (stereo not drawn) | 2.82µM* | -6.0% | 1.78µM* | -5.6% | 1.3% | -1.0%
CCCCCc1cc(=O)oc2c(C(CCN(CC)CC)c3cc(OC)c(OC)c(OC)c3)c(OC)cc(OC)c12 (stereo not drawn) | u | u | u | 3.7µM* | -7.8% | 13.1µM*
CC(=O)c1cccc(NC(=O)c2c(F)c(F)c(F)c(F)c2F)c1 | 10µM* | u | x | x | 13.8% | u
O=C(CSc1n[nH]c(=O)n1CCc1ccccc1)NC1CCCC1 | -12.1% | x | -0.7% | x | x | x
OCCC1CN(Cc2nc3c(s2)CCCC3)CCN1CCc1ccccc1 (stereo not drawn) | x | -21.2% | x | u | 2.7% | u
CCOc1ccccc1NC(=O)c1ccc(NC(=O)C2CCCO2)cc1 (stereo not drawn) | 6.3% | 11.2µM* | -3.9% | -5.0% | -4.6% | -12.9%
COc1ccccc1N1CCN(C2CC(=O)N(c3cccc(Br)c3)C2=O)CC1 (stereo not drawn) | -16.6% | 14.5% | -8.7% | 6.0% | -34.9% | 7.7%
CCN(CC)C(=O)c1ccc(NC(=O)c2cc(S(=O)(=O)N3CCCCCC3)ccc2OC)cc1 | -7.0% | u | -26.1% | 9.28µM* | x | 7.38µM*
CCOC(=O)C1CCCN(C(=O)c2cc3c(=O)n(C)c4ccccc4c3n2C)C1 (stereo not drawn) | -5.2% | -3.0% | -7.2% | 8.28µM* | -18.9% | x
COc1cc(/C=C2\C(=O)N(CCC#N)N=C2C)ccc1OCC(=O)Nc1ccccc1 | -7.7% | 3.4% | i | 10.7% | 14.8% | 19.1%
COc1ccc2[nH]c(C)c(CCN(Cc3cccs3)C(=S)Nc3ccc(F)cc3)c2c1 | -21.0% | 11.2µM* | u | 2.33µM* | u | 1.65µM*
CC1CCCN(CCCNC(=O)c2cc3c(s2)-c2ccccc2OC3)C1 (stereo not drawn) | u | 11.2µM* | u | 13.3% | -4.1% | u
CCOC(=O)c1ccc(NC(=S)NNC(=O)c2cc(-c3cccnc3)nc3ccccc23)cc1 | x | 1.9% | x | 66.1% | 7.9% | 4.15µM*
Cc1sc2ncnc(Sc3nnnn3-c3ccc(Cl)cc3)c2c1C | x | 14.9% | x | u | -4.6% | 8.28µM*
SMILES | Vaccinia Venus | HCV inhibitor | Vaccinia mCherry | Pf growth 96h | NS1 inh | Pf growth 48h
COc1ccc(-n2c(SC3CCOC3=O)nc3ccccc32)cc1 (stereo not drawn) | 8.1% | 2.2% | x | u | -23.8% | -11.3%
O=c1c2c3nc4ccccc4nc3n(-c3ccc4c(c3)OCCO4)c2ncn1C1CCCC1 | -3.3% | 5.9% | -12.9% | x | -13.5% | 8.28µM*
CCCC1(c2ccccc2)NC(=O)N(CC(=O)Nc2cc(S(=O)(=O)N3CCOCC3)ccc2Cl)C1=O (stereo not drawn) | -2.9% | -32.4% | i | 13.1µM* | x | -24.3%
N#C/C(C(=O)NCc1ccco1)=C1/SC=C(c2ccccc2)N1c1ccccc1 | -13.9% | 15.9% | i | 5.22µM* | 12.2% | -0.2%
COC(=O)c1[nH]c2ccc(Cl)cc2c1NC(=O)CN1CCC(C(N)=O)CC1 | -16.0% | -13.9% | x | u | -0.4% | 11.7µM*
CC1Cc2nc(SCC(=O)c3ccccc3)n(Cc3ccccc3)c(=O)c2S1 (stereo not drawn) | -7.9% | 11.2µM* | -5.4% | u | 8.2% | u
CN(C)CCCNCC(=O)Nc1ccc(Cl)cc1C(=O)c1ccccc1 | -9.5% | u | -8.3% | -30.3% | -3.1% | 3.7µM*
Cc1cc2c(=O)n(C)c(SCC(=O)Nc3ccccc3)nc2s1 | -1.0% | -18.6% | 4.1% | 38.2% | 6.7% | u
C=C(C)c1cccc(C(C)(C)NC(=O)N2CCC(C(N)=O)CC2)c1 | -7.6% | 6.7% | i | -8.9% | x | 4.9%
CN(C)CCCNC(=S)N(CCN(C)C)Cc1cc2cc3c(cc2[nH]c1=O)OCCO3 | -14.5% | 4.8% | i | u | -7.1% | 0.0%
Cc1ccc(S(=O)(=O)CCC(=O)Nc2nnc(-c3ccco3)o2)cc1 | u | 10.4% | u | -16.5% | x | u
CC(C)(C)c1ccc(C(=O)N2CCN(S(=O)(=O)c3ccc(Br)s3)CC2)cc1 | x | u | x | 10.4µM* | x | 6.57µM*
Cc1ccc(Cn2ncc3c(N4CCN(C)CC4)ncnc32)cc1 | -3.1% | u | -6.9% | 7.38µM* | x | -11.9%
Cc1ccc(S(=O)(=O)CCC(=O)Nc2nnc(-c3cccs3)o2)cc1 | u | -14.0%[8.37 µM] | 10µM* | u | x | -7.5%
COc1cc(-c2nc(-c3cccc(C(F)(F)F)c3)no2)cc(OC)c1OC | -11.8% | u | -11.7% | 11.7µM* | -2.4% | u
CCN1CCN(c2c(S(=O)(=O)c3ccc(OC)cc3)cnc3cc(OC)c(OC)cc23)CC1 | -13.5% | x | -25.6% | x | x | x
CC(C)CC1NC(=O)N(CC(=O)Nc2ccc(OC(F)F)cc2)C1=O (stereo not drawn) | -16.0% | u | -20.3% | 61.6% | x | 4.2%
O=C(NC1CCCCC1)c1ccc2ccccc2c1 | -17.0% | x | i | x | x | x
CCOC(=O)C1CCN(C(=O)CNC(=O)c2nn(-c3ccc(OC)cc3)c(=O)c3ccccc23)CC1 | -13.2% | 14.1% | -3.6% | u | -6.3% | u
O=C(CNCc1cccs1)Nc1ccc(OC(F)(F)F)cc1 | -18.5% | 30.9% | -15.3% | 10.4µM* | 0.3% | 22.4%

Assay outcomes deposited in PubChem by National Center for Advancing Translational Sciences (NCATS).
